According to PubChem BioAssay (NCATS):
“And” between values parts separate entries of the source, which are not always exact repeats. Identical values can stand only once. Inconclusive results are not listed. More than one record can exist for a structure, and the calls need not agree. The source made the active and inactive calls. Calls follow the shape of the dose curve; as a rule, active = well fitted curve in the direction sought with a large enough effect; inconclusive = small, poorly fitted or top-dose-only effect, or another doubt; inactive = no such curve, though single readings can be large; an effect the other way counts as inactive or inconclusive.

Tests used:
[1] = tested on: MKL-1; assay: qHTS assay to identify novel small-molecules to repurpose for Merkel cell carcinoma treatment (AID 1296009); conditions: MCC and control cell lines, CellTiter-Glo viability, 72 h; series mostly up to 46 µM; also: nearly all actives have a fitted effect of over 60% in size; also: potency is read from the fitted curve at half-maximal effect
Outline: (§1)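 Cells exposed to NPC (8-point) and MIPE (11-point) compound dilutions for 72 hr at 37 degree celsius; viability read by CellTiter-Glo luminescence, normalized to no-cell and DMSO in-plate controls.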

[2] = tested on: MKL-2; assay: as above; conditions: MCC and control cell lines, CellTiter-Glo viability, 72 h; series mostly up to 46 µM
Outline: as §1

[3] = tested on: UISO; assay: as above; conditions: MCC and control cell lines, CellTiter-Glo viability, 72 h; series mostly up to 46 µM
Outline: as §1

[4] = tested on: WaGa; assay: as above; conditions: MCC and control cell lines, CellTiter-Glo viability, 72 h; series mostly up to 46 µM
Outline: as §1

[5] = tested on: C33A; assay: Primary qHTS to identify gynecologic anti-cancer compounds using libraries of approved drugs and bioactive compounds (AID 1345084); conditions: Gynecologic cancer cell panel viability, ATPlite luminescence, 48 h; series mostly up to 57.5 µM; also: nearly all actives have a fitted effect of over 55% in size
Outline: (§2)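 Cells, 1,000 per well, plated 16 h, then exposed 48 h at 37 C to compounds. Viability by ATPlite luminescence after 15 min at room temperature.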

[6] = tested on: CAOV3; assay: as above; conditions: Gynecologic cancer cell panel viability, ATPlite luminescence, 48 h; series mostly up to 57.5 µM
Outline: as §2

[7] = tested on: CASKI; assay: as above; conditions: Gynecologic cancer cell panel viability, ATPlite luminescence, 48 h; series mostly up to 57.5 µM
Outline: as §2

[8] = tested on: Es-2; assay: as above; conditions: Gynecologic cancer cell panel viability, ATPlite luminescence, 48 h; series mostly up to 57.5 µM
Outline: as §2

[9] = tested on: HeLa; assay: as above; conditions: Gynecologic cancer cell panel viability, ATPlite luminescence, 48 h; series mostly up to 57.5 µM
Outline: as §2

[10] = tested on: Hek293T; assay: as above; conditions: Gynecologic cancer cell panel viability, ATPlite luminescence, 48 h, control line for the selectivity index; series mostly up to 57.5 µM
Outline: as §2

[11] = tested on: JEG-3; assay: as above; conditions: Gynecologic cancer cell panel viability, ATPlite luminescence, 48 h; series mostly up to 57.5 µM
Outline: as §2

[12] = tested on: OV90; assay: as above; conditions: Gynecologic cancer cell panel viability, ATPlite luminescence, 48 h; series mostly up to 57.5 µM
Outline: as §2

[13] = tested on: PA-1; assay: as above; conditions: Gynecologic cancer cell panel viability, ATPlite luminescence, 48 h; series mostly up to 57.5 µM
Outline: as §2

[14] = tested on: SKOV3; assay: as above; conditions: Gynecologic cancer cell panel viability, ATPlite luminescence, 48 h; series mostly up to 57.5 µM
Outline: as §2

[15] = tested on: Tov-21-G; assay: as above; conditions: Gynecologic cancer cell panel viability, ATPlite luminescence, 48 h; series mostly up to 57.5 µM
Outline: as §2

[16] = tested on: Tov112D; assay: as above; conditions: Gynecologic cancer cell panel viability, ATPlite luminescence, 48 h; series mostly up to 57.5 µM
Outline: as §2

[17] = Drug repurposing screens with cells derived from glioblastoma tumor samples (AID 1345199); conditions: GBM patient neurospheres viability, ATP luminescence, 48 h; also: nearly all actives have a fitted effect of over 40% in size; also: potency is read from the fitted curve at half-maximal effect
Outline: (§3)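 Four patient lines of CD133+ GBM neurospheres were screened at several concentrations; hits were retested in those lines plus three slower-growing GBM lines, using 48-hour treatment and ATP-based viability.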

[18] = tested on: astro; assay: as above; conditions: viability, ATP luminescence, 48 h; series mostly up to 45.9 µM
Outline: as §3

[19] = at 45.9 µM (top of the series), tumour line B
[20] = at 45.9 µM (top of the series), tumour line D
[21] = at 46.1 µM (top of the series), tumour line C
[22] = at 46 µM (top of the series), tumour line A
[23] = at 20 µM (top of the series), tumour line C
[24] = at 21.2 µM (top of the series), tumour line B
[25] = at 21.2 µM (top of the series), tumour line D
[26] = at 21.3 µM (top of the series), tumour line A
% is scaled to controls: 0 for no effect and ±100 for the full control effect.

Clc1ccc2c(c1)C(N1CCNCC1)=Nc1ccccc1O2
inactive: Potency [1] | Potency [2] | Potency [3] | Potency [4] | Potency [5] | Potency [6] | Potency [7] | Potency [8] | Potency [9] | Potency [10] | Potency [11] | Potency [12] | Potency [13] | Potency [14] | Potency [15] | Potency [16] | activity, negative = cell killing [17, 19] -27.8% | activity, negative = cell killing [17, 20] -2.29% | activity, negative = cell killing [17, 21] -0.706%
active: Potency ([17]; tumour line A) 14.1 µM

Nc1ccn([C@H]2CC[C@@H](CO)O2)c(=O)n1
inactive: Potency [1] | Potency [2] | Potency [3] | Potency [4] | Potency [5] | Potency [7] | Potency [8] | Potency [9] | Potency [10] | Potency [11] | Potency [12] | Potency [13] | Potency [14] | Potency [15] | Potency [16] | activity, negative = cell killing [17, 19] -3.23% | activity, negative = cell killing [17, 20] -22.8% | activity, negative = cell killing [17, 21] -9.64%

Cn1c(=O)c2c(ncn2C)n(C)c1=O
inactive: Potency [1] | Potency [2] | Potency [3] | Potency [4] | Potency [5] | Potency [7] | Potency [8] | Potency [9] | Potency [10] | Potency [11] | Potency [12] | Potency [13] | Potency [14] | Potency [15] | Potency [16] | activity, negative = cell killing [17, 19] -15% | activity, negative = cell killing [17, 20] -11.6% | activity, negative = cell killing [17, 22] -31.4% | activity, negative = cell killing [17, 21] -0.268%

CN(C)c1nc(N(C)C)nc(N(C)C)n1
inactive: Potency [1] | Potency [2] | Potency [3] | Potency [4] | Potency [5] | Potency [6] | Potency [7] | Potency [8] | Potency [9] | Potency [10] | Potency [11] | Potency [12] | Potency [13] | Potency [15] | Potency [16] | activity, negative = cell killing [17, 23] 0.771% | activity, negative = cell killing [17, 24] -14% | activity, negative = cell killing [17, 25] -14.3% | activity, negative = cell killing [17, 26] -32% | Potency [18]

COc1ccc2c(c1)c(CC(=O)O)c(C)n2C(=O)c1ccc(Cl)cc1
inactive: Potency [1] | Potency [2] | Potency [3] | Potency [4] | Potency [5] | Potency [6] | Potency [7] | Potency [8] | Potency [9] | Potency [10] | Potency [11] | Potency [13] | Potency [14] | Potency [15] | Potency [16] | activity, negative = cell killing [17, 19] -14.6% | activity, negative = cell killing [17, 20] -6.82% | activity, negative = cell killing [17, 22] -26.1% | activity, negative = cell killing [17, 21] -12.3% | Potency [18]

Cn1cnc2c1c(=O)[nH]c(=O)n2C
inactive: Potency [1] | Potency [2] | Potency [3] | Potency [4] | Potency [5] | Potency [7] | Potency [8] | Potency [9] | Potency [10] | Potency [11] | Potency [12] | Potency [13] | Potency [14] | Potency [15] | Potency [16] | activity, negative = cell killing [17, 19] 0.295% | activity, negative = cell killing [17, 20] -15.5% | activity, negative = cell killing [17, 21] 1.28%

NCCCCCC(=O)O
inactive: Potency [1] | Potency [2] | Potency [3] | Potency [4] | Potency [5] | Potency [6] | Potency [7] | Potency [8] | Potency [9] | Potency [10] | Potency [11] | Potency [12] | Potency [13] | Potency [14] | Potency [15] | Potency [16] | activity, negative = cell killing [17, 23] 16.3% | activity, negative = cell killing [17, 24] -4.6% | activity, negative = cell killing [17, 25] -5.09% | activity, negative = cell killing [17, 26] -27.1% | Potency [18]

C[C@@H]1CC(=O)NN=C1c1ccc(NN=C(C#N)C#N)cc1
inactive: Potency [1] | Potency [5] | Potency [6] | Potency [7] | Potency [8] | Potency [9] | Potency [10] | Potency [11] | Potency [12] | Potency [13] | Potency [14] | Potency [15] | Potency [16] | activity, negative = cell killing [17, 19] -23.8% | activity, negative = cell killing [17, 21] -26.3% | Potency [18]
active: Potency [2] 8.41 µM and 7.5 µM | Potency [3] 21.1 µM
23.7 µM (active) and inactive: Potency [4]

Cc1cn([C@H]2C=C[C@@H](CO)O2)c(=O)[nH]c1=O
inactive: Potency [1] | Potency [2] | Potency [3] | Potency [4] | Potency [5] | Potency [6] | Potency [7] | Potency [8] | Potency [9] | Potency [10] | Potency [11] | Potency [12] | Potency [13] | Potency [14] | Potency [15] | Potency [16] | activity, negative = cell killing [17, 19] -6.16% | activity, negative = cell killing [17, 20] -7.24% | activity, negative = cell killing [17, 22] -20.7% | activity, negative = cell killing [17, 21] -21.2% | Potency [18]

Cc1cnc(C(=O)NCCc2ccc(S(=O)(=O)NC(=O)NC3CCCCC3)cc2)cn1
inactive: Potency [1] | Potency [2] | Potency [3] | Potency [4] | Potency [5] | Potency [7] | Potency [8] | Potency [9] | Potency [10] | Potency [11] | Potency [12] | Potency [13] | Potency [14] | Potency [15] | Potency [16] | activity, negative = cell killing [17, 19] -8.45% | activity, negative = cell killing [17, 20] -17.1% | activity, negative = cell killing [17, 21] 18%

NS(=O)(=O)c1cc2c(cc1Cl)NCNS2(=O)=O
inactive: Potency [1] | Potency [2] | Potency [3] | Potency [4] | Potency [5] | Potency [6] | Potency [7] | Potency [8] | Potency [9] | Potency [10] | Potency [11] | Potency [12] | Potency [13] | Potency [14] | Potency [15] | Potency [16] | activity, negative = cell killing [17, 19] -16.5% | activity, negative = cell killing [17, 20] -0.301% | activity, negative = cell killing [17, 22] -4.73% | activity, negative = cell killing [17, 21] -21.1%

CN(C)C(=N)N=C(N)N
inactive: Potency [1] | Potency [2] | Potency [3] | Potency [4] | Potency [5] | Potency [6] | Potency [7] | Potency [8] | Potency [9] | Potency [10] | Potency [11] | Potency [12] | Potency [13] | Potency [14] | Potency [15] | Potency [16] | activity, negative = cell killing [17, 23] -29.3% | activity, negative = cell killing [17, 24] -4.74% | activity, negative = cell killing [17, 25] -25.1% | activity, negative = cell killing [17, 26] -0.697% | Potency [18]
